Data reported in PubChem BioAssay AID687001 (Broad Institute, 2013).
Potency and affinity values are given separately. Calls of active or inactive are those of the source.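 The calls were made as follows: active = signal-lowering compounds whose fitted half-maximal concentration is at or below twice the top tested dose in every run; inconclusive = runs disagree, flat 30 to 70% inhibition, or poor curve fit; inactive = the rest.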

Target: Protein S100-A4 (Homo sapiens) (UniProt P26447)
Assay: S100A4-myosin IIA binding inhibitor potency, dose response, biochemical, fluorescence polarization, cherry-picked hits (AID 687001)
Conditions: FP, S100A4/TAMRA-myosin IIA peptide binding; series mostly up to 11 µM

Chain of Protein S100-A4 (Homo sapiens) (P26447 whole entry, looked up): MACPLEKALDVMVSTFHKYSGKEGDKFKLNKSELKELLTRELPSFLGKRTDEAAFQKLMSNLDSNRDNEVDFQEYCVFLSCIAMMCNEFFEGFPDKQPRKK

outcome, inactive:
C[C@H]1CN([C@@H](C)CO)C(=O)Cc2cc(NC(=O)CCC(F)(F)F)ccc2O[C@@H]1CN(C)C
COc1ccc(/C=C(\C#N)C(=O)c2cccn2C)cc1
O=C(NCCC1CCCCN1S(=O)(=O)c1cccs1)C(=O)Nc1ccc(F)cc1 (centres undefined)
CC1Cc2ccccc2N1NC(=O)c1ccc(Cl)c(S(N)(=O)=O)c1 (centres undefined)
COc1nnc(-c2ccc(C)c(S(N)(=O)=O)c2)c2ccccc12
COc1ccc(CN2C(=O)c3ccccc3C2c2nnnn2Cc2ccccc2)cc1OC (centres undefined)
N#Cc1ccc(-c2ccc([C@@H]3[C@@H](CO)N4C(=O)CN(C(=O)C5CC5)C[C@H]34)cc2)cc1
CCOC(=O)N1CCN(Cc2nc3cc([N+](=O)[O-])ccc3n2C)CC1
CC1Sc2ccc(S(=O)(=O)N3CCC(C(=O)NCCc4ccccc4)CC3)cc2NC1=O (centres undefined)
CC(C)n1nnnc1C1c2ccccc2C(=O)N1Cc1cccc(F)c1 (centres undefined)
COc1ccc(S(=O)(=O)Nc2ccc3c(c2)CC(=O)N([C@H](C)CO)C[C@H](C)[C@@H](CN(C)CC2CC2)O3)cc1
Cc1cccc(-n2nc3c(c2NC(=O)c2cc4ccccc4o2)CS(=O)(=O)C3)c1
Cc1c(C(=O)NCc2cccc([N+](=O)[O-])c2)sc(=O)n1Cc1cccc(F)c1
CN(C)C(=O)C[C@@H]1C=C[C@H](NC(=O)Nc2cccc(F)c2)[C@@H](CO)O1
C[C@H]1CN([C@@H](C)CO)C(=O)CCCn2nncc2CO[C@H]1CN(C)S(=O)(=O)c1ccc2c(c1)OCCCO2
O=C1CCCn2cc(nn2)COC[C@@H](Cc2ccccc2)N1
Nc1[nH]c(C(=O)c2ccccc2)c(-c2ccccc2C(F)(F)F)c1C(=O)NCc1cccc2ccccc12
CC(=O)c1c(C)[nH]c(C(=O)OCc2csc(CC(=O)Nc3ccccc3C)n2)c1C
C[C@@H]1CCCCO[C@@H](CN(C)C(=O)Cc2ccccc2)[C@H](C)CN([C@@H](C)CO)C(=O)c2cc(NC(=O)Cc3ccccc3)ccc2O1
CCCc1cn(CC[C@@H]2CC[C@H](NS(=O)(=O)c3ccccc3Cl)[C@@H](CO)O2)nn1
O=C1NC(Cc2ccc(Cl)cc2)COCc2cnnn2CCC1c1ccccc1 (centres undefined)
O=C(COC(=O)/C=C/c1ccc(Br)o1)Nc1ccc2[nH]c(=O)[nH]c2c1
COCCNC(=O)C[C@@H]1CC[C@H]2[C@@H](COC[C@H](O)CN2Cc2cccc(-c3ccncc3)c2)O1
CC(=O)N1CC(C)Oc2ccc(S(=O)(=O)NC(CC(=O)O)c3cc(C)ccc3C)cc21 (centres undefined)
C[C@@H]1CN([C@H](C)CO)C(=O)CCCn2cc(nn2)CO[C@H]1CN(C)S(=O)(=O)c1ccc(Oc2ccccc2)nc1
CCn1cc(CNC(=O)C2CCC(=O)N(CCc3cccc(F)c3)C2)cn1 (centres undefined)
CC(C)[C@@H]1C=C(C(=O)O)O[C@H](OCCCCO)C1
CC1CCN(c2nc3c(c(=O)[nH]c(=O)n3C)n2CC(C)CSc2nnnn2-c2ccccc2)CC1 (centres undefined)
C[C@@H]1CN([C@H](C)CO)C(=O)c2c(c3ccccc3n2C)-c2ccccc2CO[C@H]1CN(C)S(=O)(=O)c1ccccc1
CN(C(=O)COC(=O)/C=C/c1ccc2c(c1)OCO2)c1c(N)n(Cc2ccccc2)c(=O)[nH]c1=O
CC(NC(=O)C(=O)NCc1cccs1)c1ccccc1 (centres undefined)
COc1cc(S(=O)(=O)Nc2ccc(C)cc2)ccc1N=Cc1c(C)c(C#N)c(=O)n(C)c1O
O=C(c1cnccn1)N1CC(=O)N2[C@H](CO)[C@@H](c3ccc(-c4ccc(F)cc4)cc3)[C@H]2C1
COC(=O)C1=C(C)N(C)C(=O)NC1c1cc(Cl)c(O)c(OC)c1 (centres undefined)
Cc1ccc2[nH]c(=O)c3cc(C(=O)NCCC(C)C)sc3c2c1
COc1cccc(NC(=O)CC2Oc3ccccc3NC2=O)c1 (centres undefined)
Nc1cc(-c2ccncc2)c[nH]c1=O
Cc1ccc(CN2C(=O)CSCC2(C)C(=O)Nc2c(C)cccc2C)cc1 (centres undefined)
CN(C)C(=O)[C@H]1[C@H](CO)[C@H]2Cn3c(cccc3=O)[C@@H]1N2C(=O)c1ccccc1
